About 21,000 targets were measured; listed, in parts, are those with the largest changes and a random draw of the rest.

These results are taken from the supplement of paper PMC12067093, “Discovery and optimisation of a covalent ligand for TRIM25 and its application to targeted protein ubiquitination” (Chemical Science, 2025).

Compound in the test: CC1Cc2ccccc2N1C(=O)C1CCCN(C1)C(=O)CCl (mixture of isomers) [TRIM25 ligand 11 (diastereomer mixture)]
The test is described as follows: probe-labelled cysteine peptide fold change vs DMSO (competition) (log2 fold change); higher = less target engagement (more negative = stronger competition). The note with it: THP-1, incubation time: 4 h.
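Further: competitive chemoproteomic profiling in live THP-1 cells with an iodoacetamide desthiobiotin (IA-DTB) probe, comparing probe-labelled peptide intensities in compound-treated cells against DMSO-treated controls.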

Chain of UniProt P42331 (P42331 whole entry, looked up): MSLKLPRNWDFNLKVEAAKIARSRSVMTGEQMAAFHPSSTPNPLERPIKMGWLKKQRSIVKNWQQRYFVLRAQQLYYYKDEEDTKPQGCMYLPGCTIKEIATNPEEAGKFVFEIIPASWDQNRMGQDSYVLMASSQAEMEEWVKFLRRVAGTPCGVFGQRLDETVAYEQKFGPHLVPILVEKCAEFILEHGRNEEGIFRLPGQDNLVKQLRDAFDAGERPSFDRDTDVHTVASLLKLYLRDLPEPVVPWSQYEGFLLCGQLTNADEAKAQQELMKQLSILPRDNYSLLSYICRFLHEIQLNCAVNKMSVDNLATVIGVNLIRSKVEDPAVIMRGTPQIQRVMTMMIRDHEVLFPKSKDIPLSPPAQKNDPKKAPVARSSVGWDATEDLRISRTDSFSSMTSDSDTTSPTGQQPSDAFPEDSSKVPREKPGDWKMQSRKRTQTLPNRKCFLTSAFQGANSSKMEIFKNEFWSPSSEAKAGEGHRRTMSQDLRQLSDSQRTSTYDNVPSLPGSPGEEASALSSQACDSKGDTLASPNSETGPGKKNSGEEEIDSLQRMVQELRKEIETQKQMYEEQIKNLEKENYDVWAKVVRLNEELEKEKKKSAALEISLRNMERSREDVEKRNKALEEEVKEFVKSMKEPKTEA
Chain of UniProt P50995 (P50995 whole entry, looked up): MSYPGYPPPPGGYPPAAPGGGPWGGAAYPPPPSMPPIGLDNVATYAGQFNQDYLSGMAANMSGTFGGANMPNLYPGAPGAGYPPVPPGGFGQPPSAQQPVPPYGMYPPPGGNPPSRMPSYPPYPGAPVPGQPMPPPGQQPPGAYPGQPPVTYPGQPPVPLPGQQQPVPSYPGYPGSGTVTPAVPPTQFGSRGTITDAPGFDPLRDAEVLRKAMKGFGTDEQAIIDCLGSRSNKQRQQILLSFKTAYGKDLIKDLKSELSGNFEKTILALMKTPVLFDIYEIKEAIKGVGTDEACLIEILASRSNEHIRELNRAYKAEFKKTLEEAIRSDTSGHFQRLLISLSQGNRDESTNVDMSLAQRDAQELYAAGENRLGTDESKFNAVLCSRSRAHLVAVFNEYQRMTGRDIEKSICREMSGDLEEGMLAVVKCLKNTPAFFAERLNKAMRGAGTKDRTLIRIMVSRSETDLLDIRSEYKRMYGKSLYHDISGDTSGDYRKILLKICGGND
Chain of UniProt Q9H6X2 (Q9H6X2 whole entry): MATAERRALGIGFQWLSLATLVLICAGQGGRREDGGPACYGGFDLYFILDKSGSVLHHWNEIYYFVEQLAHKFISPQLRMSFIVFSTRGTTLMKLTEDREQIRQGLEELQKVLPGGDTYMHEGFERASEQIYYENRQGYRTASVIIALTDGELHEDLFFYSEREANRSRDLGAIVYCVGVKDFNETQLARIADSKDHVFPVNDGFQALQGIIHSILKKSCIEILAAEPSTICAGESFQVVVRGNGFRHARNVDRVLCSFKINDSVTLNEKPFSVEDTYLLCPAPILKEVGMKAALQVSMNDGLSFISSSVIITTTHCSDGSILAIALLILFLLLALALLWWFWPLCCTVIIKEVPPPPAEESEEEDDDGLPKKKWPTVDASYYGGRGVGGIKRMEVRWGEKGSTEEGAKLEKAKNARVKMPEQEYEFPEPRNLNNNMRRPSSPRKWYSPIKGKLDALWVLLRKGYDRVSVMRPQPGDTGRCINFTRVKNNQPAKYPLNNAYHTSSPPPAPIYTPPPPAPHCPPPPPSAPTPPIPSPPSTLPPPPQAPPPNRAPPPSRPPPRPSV
Chain of UniProt Q9NYG5 (Q9NYG5 whole entry, looked up): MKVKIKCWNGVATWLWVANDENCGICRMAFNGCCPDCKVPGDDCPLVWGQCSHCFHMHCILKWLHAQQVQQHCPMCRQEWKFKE
Chain of UniProt Q01433 (Q01433 whole entry, looked up): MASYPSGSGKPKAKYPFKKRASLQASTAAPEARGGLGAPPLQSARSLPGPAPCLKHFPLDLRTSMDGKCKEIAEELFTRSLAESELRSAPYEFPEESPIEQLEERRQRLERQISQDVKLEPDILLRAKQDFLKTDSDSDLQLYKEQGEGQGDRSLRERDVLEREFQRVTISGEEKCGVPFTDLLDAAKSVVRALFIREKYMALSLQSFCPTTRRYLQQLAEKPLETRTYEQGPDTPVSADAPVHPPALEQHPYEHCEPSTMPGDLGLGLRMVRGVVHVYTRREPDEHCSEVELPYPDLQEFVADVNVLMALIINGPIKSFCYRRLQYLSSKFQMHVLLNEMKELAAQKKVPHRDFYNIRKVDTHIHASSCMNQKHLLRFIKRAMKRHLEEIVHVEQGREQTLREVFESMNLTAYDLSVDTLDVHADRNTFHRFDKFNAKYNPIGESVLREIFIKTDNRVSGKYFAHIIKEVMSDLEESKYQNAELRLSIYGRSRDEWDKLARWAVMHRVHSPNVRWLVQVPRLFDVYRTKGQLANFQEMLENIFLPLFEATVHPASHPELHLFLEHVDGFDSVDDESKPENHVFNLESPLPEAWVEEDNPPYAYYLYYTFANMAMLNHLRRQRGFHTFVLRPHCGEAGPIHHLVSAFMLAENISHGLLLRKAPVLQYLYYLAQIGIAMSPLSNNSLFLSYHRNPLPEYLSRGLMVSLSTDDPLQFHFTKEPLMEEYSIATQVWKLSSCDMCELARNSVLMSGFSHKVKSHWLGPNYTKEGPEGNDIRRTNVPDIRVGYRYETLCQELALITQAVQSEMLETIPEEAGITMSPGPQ
Chain of UniProt Q9NXR5 (Q9NXR5 whole entry): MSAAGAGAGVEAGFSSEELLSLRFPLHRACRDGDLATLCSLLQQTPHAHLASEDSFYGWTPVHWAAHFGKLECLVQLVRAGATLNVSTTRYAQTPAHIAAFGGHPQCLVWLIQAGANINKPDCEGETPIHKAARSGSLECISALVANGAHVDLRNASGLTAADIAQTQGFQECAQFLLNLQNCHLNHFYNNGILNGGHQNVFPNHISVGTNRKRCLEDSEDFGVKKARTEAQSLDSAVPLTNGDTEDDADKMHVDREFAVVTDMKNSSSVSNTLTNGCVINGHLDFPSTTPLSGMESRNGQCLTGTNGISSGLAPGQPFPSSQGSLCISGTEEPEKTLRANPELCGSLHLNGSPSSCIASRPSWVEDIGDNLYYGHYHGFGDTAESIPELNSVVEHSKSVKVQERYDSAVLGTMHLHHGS
Chain of UniProt Q02040 (Q02040 whole entry, looked up): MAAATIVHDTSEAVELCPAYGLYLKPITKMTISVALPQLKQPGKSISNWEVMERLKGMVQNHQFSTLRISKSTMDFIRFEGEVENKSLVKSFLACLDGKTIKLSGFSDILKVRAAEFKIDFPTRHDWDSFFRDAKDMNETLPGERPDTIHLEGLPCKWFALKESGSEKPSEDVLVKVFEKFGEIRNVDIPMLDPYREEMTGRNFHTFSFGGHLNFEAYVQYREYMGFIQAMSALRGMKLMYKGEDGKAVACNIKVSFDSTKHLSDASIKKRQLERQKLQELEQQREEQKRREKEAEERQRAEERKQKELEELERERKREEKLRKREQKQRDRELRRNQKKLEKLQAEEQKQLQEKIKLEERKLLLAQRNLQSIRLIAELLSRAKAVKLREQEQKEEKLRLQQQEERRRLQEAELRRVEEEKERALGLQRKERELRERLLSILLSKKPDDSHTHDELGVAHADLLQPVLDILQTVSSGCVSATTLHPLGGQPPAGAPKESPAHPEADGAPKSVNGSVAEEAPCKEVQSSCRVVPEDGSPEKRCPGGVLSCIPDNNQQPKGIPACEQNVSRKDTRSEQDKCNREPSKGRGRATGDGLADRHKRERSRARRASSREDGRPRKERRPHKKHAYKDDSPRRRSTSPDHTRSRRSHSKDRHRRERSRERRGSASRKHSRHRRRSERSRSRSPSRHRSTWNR
Chain of UniProt P02749 (P02749 whole entry, looked up): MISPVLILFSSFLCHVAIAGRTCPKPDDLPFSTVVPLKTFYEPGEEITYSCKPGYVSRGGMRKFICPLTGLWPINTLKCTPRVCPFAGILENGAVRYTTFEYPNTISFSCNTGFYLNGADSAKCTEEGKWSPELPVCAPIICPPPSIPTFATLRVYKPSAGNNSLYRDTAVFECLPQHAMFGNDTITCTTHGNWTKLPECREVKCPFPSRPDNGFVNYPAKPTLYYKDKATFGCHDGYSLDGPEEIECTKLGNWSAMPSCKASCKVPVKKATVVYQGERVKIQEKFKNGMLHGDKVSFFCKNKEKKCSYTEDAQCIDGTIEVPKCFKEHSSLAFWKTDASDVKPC
Chain of UniProt P15289 (P15289 whole entry): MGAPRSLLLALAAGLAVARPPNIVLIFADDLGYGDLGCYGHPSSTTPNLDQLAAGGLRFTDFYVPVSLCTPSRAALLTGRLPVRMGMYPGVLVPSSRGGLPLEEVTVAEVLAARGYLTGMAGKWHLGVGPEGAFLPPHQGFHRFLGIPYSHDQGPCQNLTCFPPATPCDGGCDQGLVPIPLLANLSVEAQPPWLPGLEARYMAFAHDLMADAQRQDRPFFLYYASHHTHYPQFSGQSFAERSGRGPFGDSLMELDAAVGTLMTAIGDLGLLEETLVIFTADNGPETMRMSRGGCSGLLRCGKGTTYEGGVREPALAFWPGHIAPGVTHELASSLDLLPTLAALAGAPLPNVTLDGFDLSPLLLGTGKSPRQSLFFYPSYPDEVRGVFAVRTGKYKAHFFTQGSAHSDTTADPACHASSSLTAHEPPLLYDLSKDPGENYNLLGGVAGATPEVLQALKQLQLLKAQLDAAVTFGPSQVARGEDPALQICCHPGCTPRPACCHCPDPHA
Chain of UniProt P54687 (P54687 whole entry, looked up): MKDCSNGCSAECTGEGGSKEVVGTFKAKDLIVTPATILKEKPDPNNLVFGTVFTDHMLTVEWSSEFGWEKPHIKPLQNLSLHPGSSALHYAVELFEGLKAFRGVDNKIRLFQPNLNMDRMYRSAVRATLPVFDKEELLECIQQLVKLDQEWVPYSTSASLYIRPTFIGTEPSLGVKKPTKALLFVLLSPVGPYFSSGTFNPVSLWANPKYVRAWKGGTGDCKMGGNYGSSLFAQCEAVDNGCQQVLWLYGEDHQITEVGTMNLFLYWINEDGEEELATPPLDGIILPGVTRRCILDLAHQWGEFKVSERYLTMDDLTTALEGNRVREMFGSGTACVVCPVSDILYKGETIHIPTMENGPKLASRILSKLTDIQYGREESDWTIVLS

For the target “ARHGAP45_Q92619_528_SATISYYQMMHMQTAPLPVHFQMLCESSK (UniProt Q92619)”, the “probe-labelled cysteine peptide fold change” value by setting is: (10 µM) -0.132; (50 µM) -0.236.

Regarding “ARRB2_P32121_270_CPVAQLEQDDQVSPSSTFCK (UniProt P32121)”, the “probe-labelled cysteine peptide fold change” value by setting is: (10 µM) 0.677; (50 µM) 0.57.

For the target “ATP5S_Q99766_134_CHYIEDDCLLR (UniProt Q99766)”, the “probe-labelled cysteine peptide fold change” value is, setting by setting: (10 µM) -0.0886; (50 µM) 0.0874.

Turning to “AKAP8_O43823_392+395_IQFACSVCK (UniProt O43823)”, the “probe-labelled cysteine peptide fold change” value runs as follows: (10 µM) -0.0142; (50 µM) 0.0345.

“ARF6_P62330_90_HYYTGTQGLIFVVDCADRDRIDEAR (UniProt P62330)”: the “probe-labelled cysteine peptide fold change” value runs as follows: (10 µM) -0.368; (50 µM) 0.0425.

Regarding “BIN2_Q9UBW5_205_IGCYVTIFQNISNLR (UniProt Q9UBW5)”, the “probe-labelled cysteine peptide fold change” value turned out to be 0.21 (10 µM) and 0.194 (50 µM).

“ATIC_P31939_101_VVACNLYPFVK (UniProt P31939)”: the “probe-labelled cysteine peptide fold change” value runs as follows: (10 µM) -0.0132; (50 µM) 0.0726.

Turning to “ARFGEF2_Q9Y6D5_76_YFLPFELACQSK<|>ARFGEF1_Q9Y6D6_88_YFLPFELACQSK (UniProt Q9Y6D6+Q9Y6D5)”, the “probe-labelled cysteine peptide fold change” value (10 µM) is -0.179 and the “probe-labelled cysteine peptide fold change” value (50 µM) was -0.147.

For the target “AIP_O00170_78_LPVWETIVCTMR (UniProt O00170)”, the “probe-labelled cysteine peptide fold change” value was -0.126 (10 µM) and 1.17 (50 µM).

Turning to “ANKRD10_Q9NXR5_140_SGSLECISALVANGAHVDLR (UniProt Q9NXR5)”, the “probe-labelled cysteine peptide fold change” value was -0.314 (10 µM) and -0.119 (50 µM).

As to APOH_P02749_124_CTEEGK (UniProt P02749), the “probe-labelled cysteine peptide fold change” value is, setting by setting: (10 µM) 0.632; (50 µM) 0.551.

“AKAP17A_Q02040_17_AAATIVHDTSEAVELCPAYGLYLK (UniProt Q02040)”: the “probe-labelled cysteine peptide fold change” value is 0.583 (10 µM) and 0.399 (50 µM).

For the target “BCAT1_P54687_338_EMFGSGTACVVCPVSDILYK (UniProt P54687)”, the “probe-labelled cysteine peptide fold change” value by setting is: (10 µM) 0.15; (50 µM) 0.0428.

In the case of “AMPD2_Q01433_107_SLPGPAPCLK (UniProt Q01433)”, the “probe-labelled cysteine peptide fold change” value runs as follows: (10 µM) -0.11; (50 µM) -0.295.

For “ATP6V1A_P38606_138_WDFTPCK (UniProt P38606)”, the “probe-labelled cysteine peptide fold change” value reads like this: (10 µM) -0.198; (50 µM) -0.819.

“ARHGAP25_P42331_154_VAGTPCGVFGQR (UniProt P42331)”: the “probe-labelled cysteine peptide fold change” value is, setting by setting: (10 µM) 0.0288; (50 µM) -0.103.

Regarding “ARSA_P15289_493_GEDPALQICCHPGCTPR (UniProt P15289)”, the “probe-labelled cysteine peptide fold change” value runs as follows: (10 µM) 0.139; (50 µM) 0.309.

Turning to “ATF6_P18850_321_ESACQSR<|>ATF6B_Q99941_340_ESACQSR (UniProt Q99941+P18850)”, the “probe-labelled cysteine peptide fold change” value (10 µM) was 0.753 and the “probe-labelled cysteine peptide fold change” value (50 µM) worked out at 1.73.

“ALG11_Q2TAA5_72_NQMVIAFFHPYCNAGGGGER (UniProt Q2TAA5)”: the “probe-labelled cysteine peptide fold change” value was -0.0377 (10 µM) and -0.618 (50 µM).

Take “ARPC1B_O15143_26_TQIAICPNNHEVHIYEK (UniProt O15143)”: the “probe-labelled cysteine peptide fold change” value (10 µM) was 0.062 and the “probe-labelled cysteine peptide fold change” value (50 µM) turned out to be 0.00851.

As to “ASAP1_Q9ULH1_652_QTALGNTVLHYCSMYSKPECLK (UniProt Q9ULH1)”, the “probe-labelled cysteine peptide fold change” value by setting is: (10 µM) 0.0362; (50 µM) 0.157.

For “ANXA11_P50995_384_FNAVLCSR (UniProt P50995)”, the “probe-labelled cysteine peptide fold change” value runs as follows: (10 µM) -0.0174; (50 µM) -0.0325.

On to “ASMTL_O95671_274_AEAGEAGQATAEAECHR (UniProt O95671)”, for which the “probe-labelled cysteine peptide fold change” value is -0.103 (10 µM) and -0.158 (50 µM).

With “ATP5F1A_P25705_244_KLYCIYVAIGQK (UniProt P25705)”, the “probe-labelled cysteine peptide fold change” value (10 µM) is -0.433 and the “probe-labelled cysteine peptide fold change” value (50 µM) was 0.0534.

Regarding “ANKRD50_Q9ULJ7_113_QALAFHFCK (UniProt Q9ULJ7)”, the “probe-labelled cysteine peptide fold change” value runs as follows: (10 µM) 0.472; (50 µM) 0.778.

In the case of “ANAPC11_Q9NYG5_76_WLHAQQVQQHCPMCR (UniProt Q9NYG5)”, the “probe-labelled cysteine peptide fold change” value (10 µM) is -0.122 and the “probe-labelled cysteine peptide fold change” value (50 µM) was found to be 0.153.

“APTX_Q7Z2E3_161_DAAQEAEAGTGLEPGSNSGQCSVPLK (UniProt Q7Z2E3)”: the “probe-labelled cysteine peptide fold change” value reads like this: (10 µM) 0.282; (50 µM) -0.342.

With “AGPS_O00116_226_IVNLACK (UniProt O00116)”, the “probe-labelled cysteine peptide fold change” value was 0.221 (10 µM) and 0.311 (50 µM).

For “AHRR_A9YTQ3_485_DVGEDQVHPPLCHFPQR (UniProt A9YTQ3)”, the “probe-labelled cysteine peptide fold change” value came out at 0.678 (10 µM) and 0.583 (50 µM).

In the case of “ARID1A_O14497_2043_EEEQDQGVSCNK (UniProt O14497)”, the “probe-labelled cysteine peptide fold change” value runs as follows: (10 µM) 0.662; (50 µM) 0.268.

With “ARPC1B_O15143_227_VAWVSHDSTVCLADADK (UniProt O15143)”, the “probe-labelled cysteine peptide fold change” value was 0.316 (10 µM) and 0.0213 (50 µM).

For “AP2A1_O95782_492_TVFEALQAPACHENMVK (UniProt O95782)”, the “probe-labelled cysteine peptide fold change” value was 0.179 (10 µM) and 0.0904 (50 µM).

As for “ANTXR1_Q9H6X2_257_VLCSFK (UniProt Q9H6X2)”, the “probe-labelled cysteine peptide fold change” value by setting is: (10 µM) 0.067; (50 µM) 0.257.
